Assay outcomes from PubChem BioAssay.
Tau fibril ThT – blocks human tau fibril formation measured by thioflavin T; P10636; recombinant tau K18 P301L, heparin-induced fibrillization, ThT fluorescence; Potency, µM (series often up to 57.4 µM), for the others: top-dose activity, negative = inhibition, usual class: inhibitors; 2.1% of 270,000 active; AID 1460; further: nearly all actives have a fitted effect of over 55% in size
Target sequence (P10636 561-689 P618L limits assumed): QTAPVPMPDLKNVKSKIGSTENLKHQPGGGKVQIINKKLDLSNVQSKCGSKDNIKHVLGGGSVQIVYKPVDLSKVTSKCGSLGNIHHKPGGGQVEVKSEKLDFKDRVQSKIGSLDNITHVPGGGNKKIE
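Fibril formation assay: tau K18 P301L at 15 uM with trace Alexa 594 label, heparin inducer 20 uM, pH 7 sodium acetate buffer, 37 C for 6 hr; endpoint ThT signal.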
GoLoco inh red – RGS12 GoLoco-Gai1 interaction inhibition; Gai1:RGS12 GoLoco peptide FP, rhodamine, 10 min; Potency, µM (titrated, usually from 61.6 µM), for the others: at the top dose activity, negative = inhibition, hits mostly inhibitors; P63096; 0.44% of 230,000 active; active means well fitted inhibition curve with a large enough effect, not every such curve was filed as active; inactive means no such curve, though single readings can be large or run the other way; further: nearly all actives have a fitted effect of over 30% in size
TexasRed fluor – Texas Red fluorescence interference in TRb-SRC2 counter-screen. AID 1479. 0.29% of 280,000 active. TRb/SRC2 Texas Red total fluorescence interference. Potency, µM (doses to about 106 µM), inactives show at the top dose fluorescence change, negative = quenching; active means well fitted curve in either direction with a large enough effect; inconclusive means small, poorly fitted or top-dose-only effect
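Human TRb ligand-binding domain at 0.6 uM with 20 nM Texas Red SRC2 peptide in Tris buffer containing 1 uM T3 and 5% DMSO, incubated with compound 5 h at ambient temperature. Total fluorescence (555/632 nm) calculated as parallel + 2 × perpendicular.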
TRb-SRC2 inh – TRbeta-SRC2 interaction inhibition; P10828; TRbeta-SRC2 peptide binding, fluorescence polarization; receptor liganded with 1 µM T3; Potency, µM (titrated, usually from 106 µM), inactives show at the top dose activity change, negative = inhibition, actives largely listed as inhibitors; 0.065% of 280,000 active;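 further: plate controls were bound peptide for no effect and peptide without receptor for full effect; nearly all actives have a fitted effect of over 50% in size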
Target sequence (P10828 whole entry, looked up): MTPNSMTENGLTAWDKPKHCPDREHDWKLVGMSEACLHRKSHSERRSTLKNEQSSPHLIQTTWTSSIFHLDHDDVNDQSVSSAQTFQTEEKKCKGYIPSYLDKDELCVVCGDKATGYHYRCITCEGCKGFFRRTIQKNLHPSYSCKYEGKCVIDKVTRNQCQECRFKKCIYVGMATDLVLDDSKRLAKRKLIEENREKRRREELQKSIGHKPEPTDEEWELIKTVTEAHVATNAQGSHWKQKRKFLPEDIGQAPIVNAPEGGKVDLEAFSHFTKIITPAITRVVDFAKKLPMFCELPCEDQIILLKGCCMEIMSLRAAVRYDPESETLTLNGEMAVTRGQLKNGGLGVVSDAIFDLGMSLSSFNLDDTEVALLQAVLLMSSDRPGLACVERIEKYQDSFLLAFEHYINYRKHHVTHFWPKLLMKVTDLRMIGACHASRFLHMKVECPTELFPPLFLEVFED
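TRb LBD 0.6 uM + Texas Red SRC2 peptide 20 nM, 1 uM T3, Tris buffer w/ 5% DMSO; compound pinned, 5 h RT; FP read ex 555/em 632; normalized to unbound and bound controls.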
Tau fibril FP – tau fibrillization inhibition (FP); K18 P301L tau heparin fibrillization, Alexa594 FP, 6 h; Potency, µM (top dose mostly 57.7 µM), for inactives: at the top dose activity, negative = inhibition, hits mostly inhibitors; 0.39% of 280,000 active; AID 1468; further: nearly all actives have a fitted effect of over 55% in size
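Read-out: fluorescence polarization of Alexa 594-labeled tau (0.24 uM), 555 nm excitation, 632 nm emission. Mixtures held 15 uM unlabeled K18 P301L, compound and 20 uM heparin, pH 7 acetate buffer, incubated 6 hr at 37 C.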
Tau fluor cs – counter-screen for tau fibril formation inhibitors; tau K18 P301L Alexa594 fluorescence, heparin fibrillization; Potency, µM (series often up to 57.7 µM), without a hit: at the top dose activity change, negative = decrease; 0.93% of 280,000 active; AID 1463; further: nearly all actives have a fitted effect of over 55% in size
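Human tau K18 P301L (15 uM unlabeled, 0.24 uM Alexa 594-labeled) in 100 mM sodium acetate pH 7 with 20 uM heparin, 6 hr at 37 C. ThT 30 uM added, 1 hr ambient; Alexa 594 FP and total fluorescence read at 555/632 nm.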
Active calls of the source: *; ? = inconclusive; . = not tested or not shown; ! = a repeat was not active; [ ] = another dose, or the depositor's remark. A selection: hits, their analogues and other compounds. The true share with any hit is near 3.1%. Unless noted, the call rests on the fitted dose curve; in most records, active means well fitted curve in the direction sought with a large enough effect; inconclusive means small, poorly fitted or top-dose-only effect, or another doubt; inactive means no such curve, though single readings can be large; an effect the other way counts as inactive or inconclusive. Unless noted, on the % scale 0 is the no-effect control and ±100 the full control effect; potency means the concentration at half of the fitted maximal effect.

SMILES | Tau fibril ThT | GoLoco inh red | TexasRed fluor | TRb-SRC2 inh | Tau fibril FP | Tau fluor cs
CCCCC1=CC2=C(c3ccco3)C(=O)C(C)(OC(=O)c3ccc(OC)cc3)C(=O)C2=CN1Cc1ccccc1 (centres undefined) | 13µM*! | 10%[14.2 µM] | -1%[11.2 µM] | 1%[11.2 µM] | 5%[11.6 µM] | 2%[11.6 µM]
Oc1c(C=Nc2cccnc2)sc2ccccc12 | 13µM* | 39% | 7% | 9% | 11% | -12%
O=C(Nc1ccc(N2CCOCC2)cc1)c1cc2ccccc2o1 | 5.6µM* | -2% | -9% | 1% | 2% | -27%
Cc1ccc(O)c(-c2cc(-c3cccc(F)c3)n[nH]2)c1 | -12% | 2% | -7% | 7% | ? | 32µM*[quencher]
COc1cccc(Cc2nc3ccccc3nc2SCC(=O)N2CCCCC2C)c1 (centres undefined) | -6% | . | -1% | -1% | 7% | -2%
O=C1NC2(CCc3ccccc3C2)C(=O)N1CCOc1cccc(Cl)c1 (centres undefined) | -12% | -2% | -1% | 0% | 0% | -17%
C/C(=N\Nc1cc(C)nc(-c2ccccc2O)n1)c1ccccc1O | ? | 3% | -1% | -1% | ? | 10µM*[quencher]
Cc1ccc(O)c(N=NC2=C(O)CC(C)(C)CC2=O)c1 | ? | -3% | -2% | -3% | -3% | -13%
CCOC(=O)N1CCN(c2cc(C)c(C(C)=O)cc2F)CC1 | ? | 0% | -1% | -18% | 2% | 3%
COc1ccc(-c2[nH]c(-c3ccc(C)cc3)nc2SCC(=O)Nc2nccs2)cc1 | ? | -4% | -5% | 11% | ? | 18µM*[quencher]
COc1ccccc1/C=C/C=C1N=C(/C=C/c2ccc(Cl)cc2)OC/1=O | 13µM* | 24% | 1% | 9% | -4% | -10%
CCC(C)N1C(=O)/C(=C/c2c(NCCCOC(C)C)nc3c(C)cccn3c2=O)SC1=S (centres undefined) | ? | 116% | -1% | 0% | 25µM* | 1%
COc1ccc(S(=O)(=O)Nc2cccc(SC)c2)cc1OC | 3% | 6% | 1% | 1% | 5% | -11%
Cc1ccc(O)c(-c2ccnc3cc(-c4ccc(Cl)cc4)nn23)c1 | 5% | . | -29% | -2% | 32µM* | ?
CN(C)c1ccc(C=C2C(=O)OC(C)(C)OC2=O)cc1 | -6% | 212% | 0% | 1% | 9% | 3%
COc1ccc(C2=CC3=C(Br)C(=O)C(C)(OC(=O)c4ccc(Cl)nc4)C(=O)C3=CO2)cc1 (centres undefined) | 28µM* | 0% | 11% | 2% | ? | ?
O=c1cnc2cnc(Oc3cccc(Cl)c3)nc2n1C[C@H]1CCCO1 | . | 8% | . | . | . | .
CN1/C(=C\C(=S)Nc2ccccc2)C(C)(C)c2ccccc21 | ? | 212% | ? | 11% | ? | ?
COc1ccc(-c2oc(NC(C)=O)c(C#N)c2-c2ccc(OC)cc2)cc1 | ? | 9% | -2% | 1% | ? | 16µM*[quencher]
Cc1ccc(S(=O)(=O)NC2=C(N3CCN(c4ccccc4F)CC3)C(=O)c3ccccc3C2=O)cc1 | 16µM* | 3% | -2% | -7% | 4% | ?
CC(=O)N1CCN(c2csc3ccc(Br)cc3c2=O)CC1 | ? | . | 7% | 11% | 4% | -22%
Cc1ccc(NS(=O)(=O)c2ccc3nc(-c4ccccc4)[nH]c3c2)cc1Cl | ? | . | -1% | 5% | 10µM* | ?
N=C(N)SCCc1ccncc1 | . | 2%[14.2 µM] | . | . | . | .
CN(C)C(=S)N=Nc1[nH]c2ccccc2c1O | 16µM* | -5% | -1% | 2% | -23% | -24%
Cc1cc2ccccc2c(=O)n1CC(=O)NCC(=O)N1CCN(c2ccccc2)CC1 | -1% | 11% | -9% | 3% | -1% | -5%
SMILES | Tau fibril ThT | GoLoco inh red | TexasRed fluor | TRb-SRC2 inh | Tau fibril FP | Tau fluor cs
O=C(NCc1nnc(SCC(=O)N2CCOCC2)o1)c1ccccc1F | 1% | -2% | -3% | 1% | 7% | -2%
Cc1ccc(S(=O)(=O)Nc2ccc(-c3nc4cc(NS(=O)(=O)c5ccc(C)cc5)ccc4o3)cc2)cc1 | 7% | -22% | -1% | 0% | 16µM* | ?
Cc1cccc(C)c1NC(=O)c1ccc(-c2ccc(Cl)cc2Cl)o1 | -11% | -4% | -4% | -5% | -3% | -12%
CC(C)(C)OC(=O)C1=NOC2(C=CC(=O)C=C2)C1 | 13µM* | 0% | -3% | 7% | ? | -11%
COC(=O)c1ccc(-c2noc(CN(C)CCC3CCCCO3)n2)cc1 (centres undefined) | 11µM* | 5% | -2% | -3% | -82% | -45%
CCC(=O)Oc1c(Sc2ccc(C)cc2)c(C)nn1-c1ccccc1 | ? | . | -2% | 3% | ? | -23%
Cc1nc2ccccn2c1-c1csc(Nc2cccc(O)c2)n1 | 1% | 7% | 0% | 5% | -11%[2.34 µM] | 9%
CC1(C(=O)NC2CCCCC2)Cc2ccccc2C(=O)N1Cc1ccc(F)cc1 (centres undefined) | -14% | . | 32µM*[quencher] | -9% | -4% | -17%
CCCOc1ccc(/C=C2\SC(=S)N(CC3CCCO3)C2=O)cc1 (centres undefined) | ? | 13% | 1% | 1% | -5% | -10%
COC(=O)Oc1ccccc1C(=O)O | -1% | 1% | -6% | -2% | -5% | -2%
COc1ccc(Nc2nc(-c3ccccc3)nc3ccccc23)cc1S(=O)(=O)N1CCOCC1 | . | 5% | -1% | 11% | 25µM* | 13µM*[quencher]
CCCCc1nn2c(N)c(/C=C3\C=Nc4ccccc43)c(=O)nc2s1 | 6% | 71% | -1% | 0% | -10% | 9%
CCCC(=O)Nc1ccc(NC(=S)NC(=O)c2cccs2)cc1 | -17% | 11% | 1% | 16% | 5% | -5%
N#Cc1c(NC(=O)C2CC(c3ccccc3Cl)=NO2)sc2c1CCC2 (centres undefined) | -13% | 12% | -1% | -6% | -2% | -22%
CSC1=NSC2=NC(=O)/C(=C/c3coc4ccc(O)cc4c3=O)C(=N)N12 | 22µM* | 67% | -7% | -3% | -5% | ?
COc1cccc(-c2nc(SCC(=O)Nc3ccc4c(c3)OCCO4)c(-c3ccc(C)cc3)[nH]2)c1 | ? | . | -3% | -2% | ? | 5µM*[quencher]
Cc1ccc(N(Cc2cc3ccc(C)cc3[nH]c2=O)C(=O)c2cccs2)cc1 | -2% | 9% | 4% | -3% | -7% | -10%
